Rows were chosen to be rich in hits. Some 0.45% of all compounds tested hit in one or more screens of this group.
Menin-MLL TR inh = displaces Texas Red mutant MLL peptide from human menin; Potency, µM (titrated, usually from 61.6 µM), for the others: at the top dose FP activity change, negative = inhibition, hits mostly inhibitors; Menin + Texas Red MLL mutant peptide, fluorescence polarization; O00255; 270,000 tested, 0.23% active; AID 1768; active = well fitted inhibition curve with a large enough effect in the polarisation, with a control signal flat, not every such curve was filed as active; inconclusive = small, poorly fitted or top-dose-only effect, or effect the other way, or a change in a side signal; inactive = no such curve, though single readings can be large or run the other way; the % refers to the polarisation; also: potency is read from the fitted curve at half-maximal effect; % of control where 0% means no effect
Menin-MLL FL inh = menin-MLL binding inhibition, fluorescein peptide; Fluorescence polarization, fluorescein-MLL peptide displacement from menin; 290,000 tested, under 10 active; FP activity change, % at 61.4 µM; AID 1766; active = well fitted curve in the direction sought with a large enough effect in the polarisation, not every such curve was filed as active; inconclusive = small, poorly fitted or top-dose-only effect, or effect the other way, or a change in a side signal; inactive = no such curve, though single readings can be large or run the other way; the % refers to the polarisation; also: % of control where 0% means no effect
GAA glycogen mod = GAA glycogen-cleavage inhibition or activation; P10253; recombinant GAA, glycogen substrate, Amplex Red glucose oxidase fluorescence; Potency, µM (doses to about 76.4 µM), without a hit: top-dose activity change, negative = inhibition, most hits filed as inhibitors; 300,000 tested, 0.38% active;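 also: potency is read from the fitted curve at half-maximal effect; 0% = full enzyme reaction and -100% = no-enzyme basal signal; the screen sought inhibitors and activators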
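qHTS, 1536-well; enzyme 4 nM final; cpd up to 77 uM; substrate bovine liver glycogen 30 ug; 50 mM citrate/phosphate pH 5.0, 0.01% Tween-20; 37 C, 40 min; Amplex Red detection 45 min RT; Hill fit → AC50.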
GAA spleen mod = inhibitors or activators of human alpha-glucosidase in spleen homogenate. P10253. human spleen homogenate, 4-MU-alpha-glucoside fluorescence. Potency, µM (top dose mostly 79.9 µM), without a hit: top-dose activity change, negative = inhibition, usual class: inhibitors. 240,000 tested, 0.006% active. AID 2112;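 also: potency is read from the fitted curve at half-maximal effect; 0% = enzyme with vehicle and -100% = no enzyme basal signal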
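Enzyme source: human spleen homogenate, 1 ug/well. Buffer 50 mM citric acid/K phosphate pH 5.0, 0.01% Tween-20. 4-MU-alpha-glucoside 1 mM; 37 C x 40 min; NaOH/glycine stop; fluorescence.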
CXXC DNA block = inhibitors of human MLL CXXC domain-DNA interaction; Q03164; MLL-CXXC / FITC-HOXA9 DNA fluorescence polarization; Potency, µM (highest dose often 115 µM), without a hit: top-dose activity change, negative = inhibition, actives largely listed as inhibitors; 290,000 tested, 0.037% active; active = well fitted inhibition curve with a large enough effect in the polarisation, with a control signal flat, not every such curve was filed as active; inconclusive = small, poorly fitted or top-dose-only effect, or effect the other way, or a change in a side signal; inactive = no such curve, though single readings can be large or run the other way; the % refers to the polarisation; also: potency is read from the fitted curve at half-maximal effect
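Steps: dispense CXXC domain solution (7 uM) → pin compounds or unlabeled HOX-A9 DNA control → 5 min ambient → add FLSN-HOX-A9 solution (50 nM) → spin → 30 min ambient → fluorescence polarization. Tris pH 7.5/NaCl/DTT/BSA buffer.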
GAA inhib = alpha-glucosidase (human) inhibition; AID 1466; P10253; purified human GAA, 4-MU-alpha-glucoside fluorescence; 200,000 tested, 0.005% active; Potency, µM (series often up to 76.9 µM), for the others: at the top dose activity change, negative = inhibition, actives largely listed as inhibitors;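 also: potency is read from the fitted curve at half-maximal effect; plate controls were uninhibited enzyme wells for no effect and no-enzyme background for full effect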
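Human enzyme at 4 nM with 400 uM 4-methylumbelliferyl-alpha-D-pyranoside, citrate/phosphate buffer pH 5.0, 0.005% Tween-20, 20 min at room temperature. Compounds up to 77 uM. 4-MU fluorescence (Ex 365/Em 440) read after NaOH/glycine stop; AC50 from Hill fit.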
* marks the source's active call; other numbers are inactive results; ? = inconclusive; nt = no result given; [ ] = remark or other dose. Unless noted, calls follow the shape of the dose curve; as a rule, active = well fitted curve in the direction sought with a large enough effect; inconclusive = small, poorly fitted or top-dose-only effect, or another doubt; inactive = no such curve, though single readings can be large; an effect the other way counts as inactive or inconclusive.

SMILES	Menin-MLL TR inh	Menin-MLL FL inh	GAA glycogen mod	GAA spleen mod	CXXC DNA block	GAA inhib
Cc1ccccc1Oc1ncnc2oc(-c3ccccc3)cc12	20%	4	-4%	4%	20%	?
COc1ncc2nc(-c3cn(C)c4ccccc34)c(=O)n(C)c2n1	1%	?	nt	-6%	nt	nt
COc1ccc(NS(=O)(=O)c2cc(C)ccc2C)cc1	1%	3	-12%	5%	-4%	-6%
CN(C)NC(=O)c1ccsc1NC(=O)c1ccc(S(=O)(=O)N(C)C)cc1	8%	3	5.6µM*	-3%	-2%	nt
COc1ccccc1C1Nc2cccc3cccc(c23)N1	nt	-18	16µM*	0%	7%	-3%
Cc1nn(C)c(C)c1S(=O)(=O)N(CC(=O)Nc1ccc(F)cc1F)c1ccc(C(C)C)cc1	nt	nt	-7%[76.3 µM]	nt	nt	nt
COC(=O)C1CSc2[nH]c(=O)sc2C1c1ccc(OC)c(OC)c1 (stereo not given)	7%	-1	18µM*	-6%	5%	10%
N#Cc1sc2nc(-c3cccs3)cc(-c3ccc(Cl)cc3)c2c1N	25µM*	?	2%	0%	-10%	-1%
CCN1CCOC(=O)C1CC(=O)Nc1cc(C)ccc1OC (stereo not given)	nt	nt	-4%[76.3 µM]	nt	nt	nt
CC1OC(OCC2OC(Oc3c(-c4ccc(O)c(O)c4)oc4cc(O)cc(O)c4c3=O)C(O)C(O)C2O)C(O)C(O)C1O (stereo not given)	4%[24.8 µM]	14	nt	-1%	nt	nt
CC(=O)c1c(-c2ccccc2)[nH]c2ccccc12	-30%	4	17%[76.3 µM]	nt	4%	nt
Cc1ccc(-c2nc3n(n2)Cc2ccccc2-3)cc1	14%	0	7%	5%	-19%	-2%
Cc1c(C(=O)O)c2cc(O)ccc2n1-c1ccccc1	7%	2	25µM*	-6%	0%	-3%
N#Cc1c(Cl)cccc1N1CCC(C(N)=O)CC1	nt	4	4.4µM*	11%	-5%	nt
CCN(CC)c1ccc(NC(=S)NC(=O)c2ccco2)cc1	?	0	11µM*	-9%	9%	13%
CC(=O)N1CCN(S(=O)(=O)c2ccc3c(c2)CC(=O)N3)CC1	nt	nt	12µM*	nt	nt	nt
CC1=C(C(=O)OCc2ccccc2)C(c2ccc(C3CCCCC3)cc2)NC(=O)N1CCCCCC(=O)O (stereo not given)	10%	-2	nt	-7%	nt	nt
CCCNC(=S)Nc1ccc(Nc2ccccc2)cc1	-18%	6	16µM*	4%	2%	-2%
COC1=C(C(=O)c2ccccc2)C(=O)C2(CC=C(C)C)C[C@H](C(=O)OCC(F)(F)F)C(C)(C)[C@@]1(CC=C(C)C)C2=O (tested in a mixture with another compound)	-4%	1	nt	3%	nt	nt
CCc1noc(-c2ccc(N3CCCCC3)c([N+](=O)[O-])c2)n1	nt	nt	1%[76.3 µM]	nt	nt	nt
COc1cccc2sc(NNC(=O)C3COc4ccccc4O3)nc12 (stereo not given)	1%	1	-17%	-6%	7%	-1%
Cc1ccc(CNC(=O)CN(c2ccc(Cl)cc2)S(C)(=O)=O)cc1	0%	6	2%[76.3 µM]	nt	5%	nt
CCOC(=O)[C@]1(C(NC(=O)OC)c2ccco2)CCCC1=O (stereo not given in full)	7%[11.7 µM]	-1[11.7 µM]	nt	0%[17.4 µM]	nt	nt
CC(=O)c1c(C)oc2ccc(N(C(=O)Oc3ccccc3)S(=O)(=O)c3ccc(Br)cc3)cc12	nt	nt	-11%[76.3 µM]	nt	nt	nt
CCOc1ccc(NC(=O)CC2SC(=O)N(c3ccccc3)C2=O)cc1 (stereo not given)	?	1	20µM*	-3%	7%	-6%
SMILES	Menin-MLL TR inh	Menin-MLL FL inh	GAA glycogen mod	GAA spleen mod	CXXC DNA block	GAA inhib
COc1ccc(Cn2nnnc2C(C(C)C)N2CCN(c3ccccc3OC)CC2)cc1 (stereo not given)	-14%	-4	-6%	-6%	4%	-3%
CC(=O)C1=C(c2ccccc2)NC(=S)NC1c1ccc(O)c(O)c1 (stereo not given)	18%	-2	3.2µM*	-1%	6%	4%
O=C1C2Sc3[nH]c(=O)sc3C(c3cc([N+](=O)[O-])ccc3O)C2C(=O)N1c1ccccc1 (stereo not given)	nt	4	?	-13%	-20%	nt
CCCC/C=C/C(NC(=O)c1cccs1)c1ccccc1 (stereo not given)	21%	1	nt	4%	nt	nt
CNC(=S)Nc1ccc(Nc2ccccc2)cc1	7%	1	25µM*	-2%	10%	7%
CN(CCCC(=O)O)S(=O)(=O)c1ccc2c(c1)C(=O)c1cc(S(=O)(=O)N(C)CCCC(=O)O)ccc1-2	15%	0	25µM*	nt	-9%	nt
Cc1ccc(-c2nc3cccc(C)n3c2Nc2ccc3c(c2)OCO3)o1	nt	nt	1.8µM*	nt	nt	nt
CCOC(=O)c1sc(NC(=O)CN2C(=O)c3cccc4cccc(c34)C2=O)nc1C	4µM*	-1	?	-8%	26%	7%
CN(C)c1ncc2nc(-c3ccccc3)c(=O)n(CCC#N)c2n1	28µM*	?	nt	-2%	nt	nt
O=C(NNC(=O)c1cc2cc3ccccc3nc2s1)c1cccc(Cl)c1	?	6	2%	-2%	12%	0%
COc1cccc(C2CC(=O)Nc3c2c(=O)[nH]c2ncnn32)c1OC (stereo not given)	nt	nt	-1%[76.3 µM]	nt	nt	nt
Cc1nc2ccc(C(=O)O)cc2c2c1CC(C)S2 (stereo not given)	20µM*	15	2%	-18%	9%	5%
CCOC(=O)c1[nH]c2cc(OC)c(OC)cc2c1N	16%	0	28µM*	7%	5%	-1%
COc1ccc(NC(=O)c2cnc3cc(C)ccn3c2=O)c(OC)c1	nt	nt	-9%[76.3 µM]	nt	nt	nt
COc1cc(O)c(CC=C(C)C)c(O)c1C(=O)CCc1ccc(O)cc1	nt	4	-22%	-7%	-2%	nt
COC(=O)C(N)Cc1ccc(O)c(O)c1 (stereo not given)	nt	-1	3.1µM*	-11%	7%	-3%
CCC(=Nc1ccccc1OC)C1=C(O)CC(c2ccccc2)CC1=O (stereo not given)	-11%	-7	-1%	1%	-1%	2%
O=C(NC1(C(F)(F)F)Oc2ccccc2O1)N1CCCC1	-1%	3	7.9µM*	2%	6%	-3%
Oc1ccc(-c2csc(-c3cccnc3)n2)cc1O	nt	6	7.1µM*	7%	1%	nt
COC(=O)C(NC(C)=O)(Nc1sc2c(c1C(N)=O)CCCC2)C(F)(F)F (stereo not given)	1%	3	20µM*	-4%	20%	1%
O=C(O)c1ccccc1C(=O)NNc1ccc(F)cc1	nt	1	28µM*	2%	5%	-9%
Cc1ccc(Nc2c(-c3ccsc3)nc3c(C)cccn23)cc1	nt	nt	11µM*	nt	nt	nt
CN1C(=O)/C(=C/c2ccc(O)c([N+](=O)[O-])c2)NC1=S	17%	2	4%	-5%	?	-2%
Fc1ccccc1COc1ccc(Br)cc1CNCc1ccncc1	?	-1	8%	1%	-20%	-11%

Screens: PubChem, National Center for Advancing Translational Sciences (NCATS)
